Screening data (PubChem)
Only some compounds are listed: those with a hit (about 4% of all), similar ones and a draw of the others.
KCC2 mod: modulates chloride dependent transport by human KCC2; Q9H2X9; KCC2 cells, thallium flux FluoZin-2 fluorescence; B-score of Tl+ flux slope (higher = more flux/activation; lower = inhibition) at 10 µM; actives 2.2% (n = 190,000); AID 1456;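 active means thallium flux slope and its plate-corrected score both differing from the plate sample mean at a set confidence after two filtering rounds, in either direction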;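 further: slope of fluorescence scaled to starting intensity during 10 to 20 s after thallium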
Target sequence (Q9H2X9 whole entry, looked up): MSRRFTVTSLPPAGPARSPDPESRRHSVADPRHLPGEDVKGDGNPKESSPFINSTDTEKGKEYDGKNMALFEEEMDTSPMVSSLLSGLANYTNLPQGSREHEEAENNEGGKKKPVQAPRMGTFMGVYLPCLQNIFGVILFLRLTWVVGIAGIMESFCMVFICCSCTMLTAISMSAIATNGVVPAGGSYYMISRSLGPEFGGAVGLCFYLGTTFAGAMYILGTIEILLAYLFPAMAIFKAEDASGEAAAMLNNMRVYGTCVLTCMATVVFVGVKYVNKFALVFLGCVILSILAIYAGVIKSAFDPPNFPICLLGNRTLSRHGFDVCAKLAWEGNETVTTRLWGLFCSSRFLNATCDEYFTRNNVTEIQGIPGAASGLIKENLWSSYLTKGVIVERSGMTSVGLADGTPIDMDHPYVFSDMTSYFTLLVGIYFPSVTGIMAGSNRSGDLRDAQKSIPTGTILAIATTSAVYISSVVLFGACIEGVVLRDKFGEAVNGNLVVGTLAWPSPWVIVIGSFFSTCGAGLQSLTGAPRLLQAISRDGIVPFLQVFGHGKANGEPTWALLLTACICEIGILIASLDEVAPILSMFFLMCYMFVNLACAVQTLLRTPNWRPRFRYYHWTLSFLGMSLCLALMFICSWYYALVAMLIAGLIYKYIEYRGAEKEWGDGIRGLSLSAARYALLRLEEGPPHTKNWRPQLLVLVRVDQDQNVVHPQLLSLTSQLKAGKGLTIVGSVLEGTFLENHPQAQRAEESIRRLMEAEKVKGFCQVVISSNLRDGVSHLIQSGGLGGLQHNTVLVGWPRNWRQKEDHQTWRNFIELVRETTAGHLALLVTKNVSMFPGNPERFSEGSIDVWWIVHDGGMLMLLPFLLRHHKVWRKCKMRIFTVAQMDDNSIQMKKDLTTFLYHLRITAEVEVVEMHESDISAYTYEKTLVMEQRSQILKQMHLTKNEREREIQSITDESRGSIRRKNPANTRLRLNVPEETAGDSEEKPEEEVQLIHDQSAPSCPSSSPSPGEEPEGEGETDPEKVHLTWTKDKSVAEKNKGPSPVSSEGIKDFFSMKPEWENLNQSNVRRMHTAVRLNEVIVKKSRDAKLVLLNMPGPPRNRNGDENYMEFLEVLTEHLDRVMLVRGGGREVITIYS
HSV replic up: increases HSV replication in cells | HSV replication augmentation in cells, fold increase | maximum fold increase | actives 0.005% (n = 220,000) | AID 1956; in the data active means maximum fold increase above about 1.5; inconclusive means no clear call, values can overlap the other calls; tested in PC3 cells
ROMK primary: modulators of human ROMK potassium channel | AID 1918 | Tet-inducible ROMK, thallium flux fluorescence; actives lie on both sides | B-score at 10 µM | actives 2% (n = 130,000);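 active means signal ratio slope over the read window, or its plate-corrected B-score, at least 3 SD from the plate mean, either direction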;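 further: B-score of the F/F0 ratio slope over 7 to 12 s after thallium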
Measles CPE: protection of cells from measles virus | Measles virus-infected cells, CPE protection, absorbance | protection (pct of control), % at 4 µM | actives 1.5% (n = 140,000) | AID 841; in the data active means protection mostly above about 24%, no sharp cut-off; inactive means mostly below about 26%
Arbovirus anti: blocks arbovirus infection; inhibition, % at 10 µM; AID 1251; actives 0.37% (n = 200,000); arbovirus infection cell-based antiviral screen; in the data active means inhibition above about 30%
KCC2 sec1: confirmation of human KCC2 transport modulators | normalised thallium flux (F/F0 slope) at 10 µM | shares compounds with KCC2 mod | HEK293-KCC2, thallium flux, FluoZin2 fluorescence; hits give high values | actives 15% (n = 3,700);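 active means thallium flux slope above the same plate's solvent-only control mean plus 3 SD; inconclusive means the two replicate wells disagree; inactive means no significant difference from solvent-only control wells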
KCC2 bumet counter: bumetanide-insensitive thallium flux in KCC2 cells with ouabain, counter-screen | actives 49% (n = 3,700) | shares compounds with KCC2 mod | HEK293-KCC2 + bumetanide/ouabain, thallium flux FluoZin2; hits give high values | normalized thallium flux at 10 µM;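 active means thallium entry rate above the same plate's blocked-transporter control wells by more than 3 SD; inconclusive means the two repeat wells disagree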;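 further: raw slope of fluorescence over initial fluorescence between 10 and 20 s after thallium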
KCC2 secondary2: KCC2 (human) modulation, second secondary assay | shares compounds with KCC2 mod | HEK293-KCC2, thallium flux FluoZin2 fluorescence; actives lie on both sides; F/F0 rise rate, 10–20 s post-thallium | normalized thallium flux at 10 µM | actives 23% (n = 3,700);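 active means thallium flux slope more than 3 SD above or below the plate's solvent-only control mean, mostly below; inconclusive means the two repeat wells disagreed; inactive means no significant shift from solvent-only controls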;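 further: raw slope with 0.1% DMSO as baseline and bumetanide as block control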
HEK293 Tl flux: counter-screen for KCC2 modulators: effect in parental HEK293 cells; shares compounds with KCC2 mod; thallium flux FluoZin2, ouabain; baseline-ratio fluorescence slope, 10–20 s after thallium; thallium flux rate (normalised fluorescence) at 10 µM; actives 46% (n = 3,700); AID 1716;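 active means thallium flux rate significantly above the same plate's solvent-only control wells, beyond their mean plus 3 SD; inconclusive means the two replicate wells gave conflicting results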
KCC2 retest ouab: confirmation of human KCC2 modulators with ouabain | shares compounds with KCC2 mod | HEK293-KCC2, thallium flux FluoZin2 fluorescence; bidirectional: low = inhibitor, high = activator | raw Tl+ flux slope (below DMSO = inhibition, above = activation) at 10 µM | actives 48% (n = 3,700) | AID 1717;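 active means thallium flux slope beyond 3 SD from same-plate DMSO control mean in most replicates, usually higher, sometimes lower; inconclusive means repeat tests gave conflicting results; inactive means no significant difference from controls in most replicates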;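 further: slope of initial-normalized fluorescence between seconds 10 and 20 after thallium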
HEK293 Tl flux2: counter-screen for KCC2 modulators: effect in parental HEK293 cells. shares compounds with KCC2 mod. thallium flux FluoZin-2 fluorescence slope. thallium flux slope at 10 µM. actives 33% (n = 3,700). AID 1718;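 active means thallium flux slope above the same plate's solvent-control mean plus 3 SD in both duplicate wells; inconclusive means duplicate wells that disagreed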;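 further: run without ouabain in cells lacking the KCC2 cotransporter; slope of fluorescence scaled to its starting value between 10 and 20 s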
An asterisk follows results filed as active; i = inactive; ? = inconclusive; / = no result shown; ! = a repeat was not active.

SMILES | KCC2 mod | HSV replic up | ROMK primary | Measles CPE | Arbovirus anti | KCC2 sec1 | KCC2 bumet counter | KCC2 secondary2 | HEK293 Tl flux | KCC2 retest ouab | HEK293 Tl flux2
O=C(CN1CCC(NC(=O)c2cccc(F)c2)CC1)NCc1ccccc1F | / | / | -0.63 | 18 | 3 | 0.0089 | 0.0068 | 0.031 | 0.0073 | 0.033 | 0.01
CC(=O)c1cccc(NC(=S)NC(=O)c2ccc(C)cc2Cl)c1 | 21* | i | 0.51 | / | -8 | 0.0058 | 0.062* | ? | 0.019* | 0.036* | 0.019*
O=C(O)CCCN(Cc1cccc(Br)c1)S(=O)(=O)c1ccc(Br)cc1 | -5.5* | i | -0.81 | / | 2 | 0.0084 | 0.0062 | 0.029* | 0.0037 | 0.012* | 0.011
CCCN1C(=O)c2ccc(C(=O)Nc3nccs3)cc2C1=O | 6* | i | -0.23 | 10 | 2 | 0.0077 | ? | 0.029 | 0.0076 | 0.018 | 0.011
CCn1nc(C)c(Br)c1C(=O)Sc1ccccc1Cl | 0.086 | i | -0.68 | / | / | / | / | / | / | / | /
O=C(CCc1nnc(Cc2c[nH]c3ccccc23)o1)NCC1CC12CCCCC2 (centres undefined) | -1.6 | i | -0.018 | / | -10 | / | / | / | / | / | /
O=C(Nc1nnc(-c2ccc3c(c2)CCCC3)o1)c1c(F)cccc1F | 16* | i | 0.84 | / | 5 | 0.017* | 0.047* | 0.037 | 0.02* | 0.035* | 0.013*
COc1ccc(C(=O)Nc2cccc(C(=O)NCc3ccco3)c2)cc1 | 0.52 | i | -0.83 | / | -22 | / | / | / | / | / | /
O=C(Nc1ccc(Cl)cc1)Nc1nnc(-c2ccncc2)s1 | 0.7 | i | / | 11 | 3 | / | / | / | / | / | /
COC(=O)/C(=C(/F)Sc1cc(C)c(O)c(C)c1)C(F)(F)F | / | i | 0.72 | 2 | -4 | / | / | / | / | / | /
Oc1ccc(Br)cc1-c1nc2cnccn2c1NC1CCCCC1 | -0.0078 | i | 0.66 | 4 | 11 | / | / | / | / | / | /
CCOCc1[nH]c(=S)[nH]c(=O)c1Cc1ccc(OCC)cc1 | 0.34 | i | 0.8 | / | 11 | / | / | / | / | / | /
CC(=O)CSc1ncnc2sc3c(c12)CCC3 | 7.1* | i | -1.3 | / | 12 | 0.019 | 0.024* | 0.033 | 0.014* | 0.022* | 0.017*
O=S(=O)(NCCSc1ccccc1)c1ccc2c(c1)OCCO2 | / | i | -0.093 | 16 | 1 | ? | 0.0046 | 0.032 | 0.0063 | ? | 0.011
S=c1nccc(-c2ccc3c(c2)CCO3)[nH]1 | 4.6* | i | 0.21 | / | / | 0.019 | 0.011* | 0.033 | 0.013* | 0.021* | 0.016*
O=S(=O)(NC(=S)NC1CCCCC1)c1ccc(Br)cc1 | 11* | i | 0.068 | / | 13 | 0.012* | 0.028* | 0.031 | 0.023* | 0.033* | 0.012*
c1ccc2sc(SN3CCOCC3)nc2c1 | 2.8* | i | / | 10 | -4 | 0.0077 | 0.013* | 0.027 | 0.011* | 0.021 | ?
COC(C[C@@H]1O[C@@H]1[C@H](O)[C@H](C)OCc1ccccc1)OC | / | i | / | / | / | 0.015 | 0.004 | 0.03 | 0.0073 | 0.016 | 0.011
O=C(NC(=S)Nc1ccccn1)c1ccccc1 | 9.1* | i | -0.24 | / | / | 0.0097 | 0.017* | 0.04 | ? | 0.027* | 0.012
O=C(Cn1c(-c2ccccc2)noc1=O)N1CCC(Cc2ccccc2)CC1 | -5.2* | i | 0.0051 | / | -1 | 0.0098 | 0.0068 | 0.028* | 0.0037 | 0.015* | 0.012
C=CCn1c(SCC(=O)c2ccc(F)cc2)nnc1-c1ccc2c(c1)OCO2 | -3.7* | i | -0.75 | / | -6 | 0.0077 | 0.0048 | 0.031 | 0.007 | 0.015* | 0.011
